Reference: PubChem BioAssay (EPA / NIEHS)
Values joined by “and” are separate entries in the source; they are usually repeats but may differ in a detail not shown here. Equal values may be shown once. Records with an inconclusive call do not appear. The source holds several records for some structures; these can differ, active in one and inactive in another. Active and inactive are the calls of the source. Rule for the calls: active = hit-call score of the fitted dose curve at least 0.9, where 1 is the maximum; inconclusive = response in the unintended direction; inactive = score below 0.9.

The compounds below were run against rat Androgen Receptor (AR), Ar (gene 24208) (UniProt P15207) (assay: NVS_NR_rAR: NovaScreen (NVS) Nuclear Receptor Binding Assay for rat Androgen Receptor (AR) (AID 2283366)).
Method in brief: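 Cell-free radioligand binding on extracts of prostate from testosterone-pretreated rats, read by filter-based scintillation counting 18 h after dosing. Loss of bound signal fitted positively versus DMSO; primary screen in duplicate at 25 uM, actives followed up in concentration series.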

Chain of rat Androgen Receptor (AR), Ar (gene 24208) (P15207 whole entry, looked up): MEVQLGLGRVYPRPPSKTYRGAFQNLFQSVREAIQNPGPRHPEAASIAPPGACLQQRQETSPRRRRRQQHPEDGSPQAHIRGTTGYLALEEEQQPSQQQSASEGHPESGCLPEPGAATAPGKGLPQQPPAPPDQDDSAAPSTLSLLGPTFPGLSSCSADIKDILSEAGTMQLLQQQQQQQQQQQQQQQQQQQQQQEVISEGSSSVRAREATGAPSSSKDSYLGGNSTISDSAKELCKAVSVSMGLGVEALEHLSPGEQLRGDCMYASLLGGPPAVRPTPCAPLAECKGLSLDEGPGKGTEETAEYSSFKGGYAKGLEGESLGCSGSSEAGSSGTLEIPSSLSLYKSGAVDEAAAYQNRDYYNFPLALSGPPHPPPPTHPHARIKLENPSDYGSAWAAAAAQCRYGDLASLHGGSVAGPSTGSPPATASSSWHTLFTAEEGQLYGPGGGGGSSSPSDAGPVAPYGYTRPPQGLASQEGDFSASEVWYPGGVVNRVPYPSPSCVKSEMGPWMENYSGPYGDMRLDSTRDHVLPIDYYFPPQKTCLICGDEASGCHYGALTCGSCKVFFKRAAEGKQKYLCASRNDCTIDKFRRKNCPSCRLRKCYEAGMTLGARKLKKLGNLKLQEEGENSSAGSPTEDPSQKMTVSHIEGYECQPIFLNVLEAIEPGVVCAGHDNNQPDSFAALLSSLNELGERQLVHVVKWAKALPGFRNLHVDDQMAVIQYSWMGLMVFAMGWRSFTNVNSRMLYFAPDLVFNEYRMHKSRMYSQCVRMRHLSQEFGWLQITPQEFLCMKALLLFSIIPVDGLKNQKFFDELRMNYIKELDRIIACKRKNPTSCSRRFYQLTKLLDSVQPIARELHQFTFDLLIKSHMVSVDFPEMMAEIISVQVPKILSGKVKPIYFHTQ

SMILES	AC50	outcome
CCC(=C(c1ccc(O)cc1)c1ccc(OCCN(C)C)cc1)c1ccccc1	3.78 µM (active) [middle of 4 runs]	–
O=C(O)c1ccccc1C(c1ccc(O)cc1)c1ccc(O)cc1	–	inactive
Cc1oc(-c2ccccc2)nc1CCOc1ccc(C[C@H](Nc2ccccc2C(=O)c2ccccc2)C(=O)O)cc1	16.3 µM (active)	–
CC[C@H](c1ccc(O)cc1)[C@@H](CC)c1ccc(O)cc1	–	inactive
O=c1c(-c2ccc(O)cc2)coc2cc(O)ccc12	–	inactive
CCCOc1sc(C(=O)N2CCC(c3cc(CN)ccc3F)CC2)c(C)c1Br	13.6 µM (active)	–

The compounds below were run against guinea pig Sigma Receptor, Non-selective Binding, SIGMAR1 (gene 100135589) (UniProt Q60492) (assay: NVS_OR_gSIGMA_NonSelective: NovaScreen (NVS) Nuclear Receptor Binding Assay for guinea pig Sigma Receptor, Non-selective Binding (AID 2283367)).
Method in brief: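 gp brain membr., radioligand displacement, 1 h, filtration + scint. counting; DMSO = baseline; 25 uM x2 primary, conc.-response confirm.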

Chain of guinea pig Sigma Receptor, Non-selective Binding, SIGMAR1 (gene 100135589) (Q60492 whole entry, looked up): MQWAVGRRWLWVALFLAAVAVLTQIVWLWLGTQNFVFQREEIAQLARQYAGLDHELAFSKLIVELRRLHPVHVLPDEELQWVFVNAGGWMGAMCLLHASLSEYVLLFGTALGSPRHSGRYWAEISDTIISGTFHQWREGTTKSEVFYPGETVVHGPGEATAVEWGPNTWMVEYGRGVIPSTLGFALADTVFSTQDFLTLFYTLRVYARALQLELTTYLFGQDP

SMILES	AC50	outcome
CCCCCCCCCCCCCC[N+](C)(C)C	0.558 µM (active)	–
CCC(=C(c1ccc(O)cc1)c1ccc(OCCN(C)C)cc1)c1ccccc1	0.598 µM (active)	–
CCC(C)(C)C1CCC(O)CC1 (centres undefined)	–	inactive
Cc1cc(C)c(O)c(C)c1	–	inactive
c1ccc2c(c1)ccc1ccccc12	–	inactive
CCN(CC)CCNc1ccc(CNC=O)c2sc3ccc(OC)cc3c(=O)c12	12.2 µM (active)	–
CCCOc1sc(C(=O)N2CCC(c3cc(CN)ccc3F)CC2)c(C)c1Br	1.27 µM (active)	–

These compounds were tested against human Adenosine Transporter (Adot), SLC29A1 (gene 2030) (UniProt Q99808) (assay: NVS_TR_hAdoT: NovaScreen (NVS) Transporter Assay for human Adenosine Transporter (Adot) (AID 2283368)).
Procedure: NVS_TR_hAdoT is a biochemical, single-readout assay that uses extracted gene-proteins from U937 in a cell-free assay. Measurements were taken 1 hour after chemical dosing in a 96-well plate.NVS_TR_hAdoT is one of one assay component(s) measured or calculated from the NVS_TR_hAdoT assay. It is designed to make measurements of radioligand binding, a form of binding reporter, as detected with scintillation counting signals by Filter-based radiodetection technology.Data from the assay component NVS_TR_hAdoT was analyzed into 1 assay endpoint. This assay endpoint, NVS_TR_hAdoT, was analyzed in the positive analysis fitting direction relative to DMSO as the negative control and baseline of activity. Using a type of binding reporter, loss-of-signal activity can be used to understand changes in the binding as they relate to the gene SLC29A1. Furthermore, this assay endpoint can be referred to as a primary readout, because the performed assay has only produced 1 assay endpoint. To generalize the intended target to other relatable targets, this assay endpoint is annotated to the transporter intended target family, where the subfamily is nucleoside transporter.
Binding assays used specific radioligands (tritiated, iodinated) with non-radioactive competitive displacement ligands in agonist or antagonist protocols (as indicated) and various reference compounds and inhibitors to titrate specific binding to receptors and transporters. Most enzyme assays (CYPs, kinases, phosphatases, proteases, HDACs) used recombinant protein and specific substrates (fluorescence mostly, some colorimetric and radioactive) and inhibitors, followed by a biochemical separation of substrate and product. All assays for the biochemical HTS were initially run in duplicate at a single concentration (10 uM for CYP450 assays and 25 uM for all others). Assay-chemical combinations meeting a pre-defined threshold (e.g., 30% inhibition and other criteria defined below) were then run in singleton concentration-response format with maximum concentration of 20 uM for CYPs and 50 uM for all others. Each assay was run with positive and negative controls, and concurrent controls on every plate. The follow-up (secondary) screen tested active chemical-pairs in concentration series, as well as a few additional assays not tested in the primary screen, some selected negative inactives, and several cases re-run in the concentration series for confirmatory purposes.

Chain of human Adenosine Transporter (Adot), SLC29A1 (gene 2030) (Q99808 whole entry, looked up): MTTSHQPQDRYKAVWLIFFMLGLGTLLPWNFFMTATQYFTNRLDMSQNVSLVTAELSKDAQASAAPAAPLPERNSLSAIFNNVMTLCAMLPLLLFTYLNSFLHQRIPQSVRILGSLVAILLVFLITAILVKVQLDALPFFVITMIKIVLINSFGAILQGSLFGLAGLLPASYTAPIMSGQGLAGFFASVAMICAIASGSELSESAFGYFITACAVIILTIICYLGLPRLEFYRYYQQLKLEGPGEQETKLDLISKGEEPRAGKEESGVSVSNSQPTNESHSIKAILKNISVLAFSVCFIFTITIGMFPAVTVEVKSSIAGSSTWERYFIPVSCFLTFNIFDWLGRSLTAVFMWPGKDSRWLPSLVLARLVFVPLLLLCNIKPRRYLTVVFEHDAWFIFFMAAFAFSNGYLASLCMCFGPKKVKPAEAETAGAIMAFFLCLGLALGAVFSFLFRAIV

SMILES	outcome	AC50
CCC(=C(c1ccc(O)cc1)c1ccc(OCCN(C)C)cc1)c1ccccc1	inactive	–
Cc1oc(-c2ccccc2)nc1CCOc1ccc(C[C@H](Nc2ccccc2C(=O)c2ccccc2)C(=O)O)cc1	–	20.8 µM (active)
CCCOc1sc(C(=O)N2CCC(c3cc(CN)ccc3F)CC2)c(C)c1Br	–	18.8 µM (active)
CC#C[C@]1(O)CC[C@H]2[C@@H]3CCC4=CC(=O)CCC4=C3[C@@H](c3ccc(N(C)C)cc3)C[C@@]21C	inactive	–

Each compound was assayed on guinea pig Dopamine Transporter (DAT), gene 100714898 (assay: NVS_TR_gDAT: NovaScreen (NVS) Transporter Assay for guinea pig Dopamine Transporter (DAT) (AID 2283369);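 note: active compounds lower bound radioligand signal relative to DMSO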).
Method in brief: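 Primary pass: duplicate wells at 25 uM, threshold e.g. 30% inhibition. Follow-up: singleton concentration-response, highest 50 uM. Radioligand binding on guinea pig striatal membranes, 2 h, filtration scintillation detection.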

SMILES	AC50	outcome
CCC(=C(c1ccc(O)cc1)c1ccc(OCCN(C)C)cc1)c1ccccc1	3.77 µM (active)	–
CC(=O)NC1(c2cccc(F)c2)CCN(CC[C@@]2(c3ccc(Cl)c(Cl)c3)CN(c3ccccc3)C(=O)CO2)CC1	25.1 µM (active)	–
Cc1oc(-c2ccccc2)nc1CCOc1ccc(C[C@H](Nc2ccccc2C(=O)c2ccccc2)C(=O)O)cc1	25 µM (active)	–
CC[C@H](c1ccc(O)cc1)[C@@H](CC)c1ccc(O)cc1	3.27 µM (active)	–
CCN(CC)CCNc1ccc(CNC=O)c2sc3ccc(OC)cc3c(=O)c12	14.9 µM (active)	–
CCCOc1sc(C(=O)N2CCC(c3cc(CN)ccc3F)CC2)c(C)c1Br	14.4 µM (active)	–
CC#C[C@]1(O)CC[C@H]2[C@@H]3CCC4=CC(=O)CCC4=C3[C@@H](c3ccc(N(C)C)cc3)C[C@@]21C	–	inactive

The compounds below were run against human Dopamine Transporter (DAT), SLC6A3 (gene 6531) (UniProt Q01959) (assay: NVS_TR_hDAT: NovaScreen (NVS) Transporter Assay for human Dopamine Transporter (DAT) (AID 2283374);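 note: activity means loss of bound radioligand signal relative to DMSO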).
Method in brief: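 Test chemicals were first screened in duplicate at 25 uM, with actives retested as concentration series. Displacement of a specific radioligand from cell-free human dopamine transporter was measured after 1 h by filtration and scintillation counting.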

Chain of human Dopamine Transporter (DAT), SLC6A3 (gene 6531) (Q01959 whole entry, looked up): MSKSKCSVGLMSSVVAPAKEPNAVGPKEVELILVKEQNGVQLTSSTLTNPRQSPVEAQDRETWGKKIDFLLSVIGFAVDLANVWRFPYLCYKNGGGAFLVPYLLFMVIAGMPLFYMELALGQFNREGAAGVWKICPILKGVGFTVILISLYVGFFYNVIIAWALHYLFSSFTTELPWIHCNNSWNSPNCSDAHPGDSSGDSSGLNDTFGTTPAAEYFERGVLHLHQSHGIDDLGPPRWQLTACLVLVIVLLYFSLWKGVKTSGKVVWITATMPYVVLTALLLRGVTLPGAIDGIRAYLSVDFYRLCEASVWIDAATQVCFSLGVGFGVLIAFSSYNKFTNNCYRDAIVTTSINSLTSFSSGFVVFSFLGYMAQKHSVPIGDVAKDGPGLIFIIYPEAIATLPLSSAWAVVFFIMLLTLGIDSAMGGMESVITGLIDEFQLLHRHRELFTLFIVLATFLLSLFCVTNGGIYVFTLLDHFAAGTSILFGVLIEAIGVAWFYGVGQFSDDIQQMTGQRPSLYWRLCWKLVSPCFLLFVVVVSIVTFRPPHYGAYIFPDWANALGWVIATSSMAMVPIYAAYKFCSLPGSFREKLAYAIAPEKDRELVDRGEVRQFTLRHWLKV

SMILES	AC50	outcome
CCCCCCCCCCCCCC[N+](C)(C)C	4.13 µM (active)	–
CCC(=C(c1ccc(O)cc1)c1ccc(OCCN(C)C)cc1)c1ccccc1	1.48 µM (active)	–
CC(C)CCCCCCOC(=O)CCCCC(=O)OCCCCCCC(C)C	–	inactive
CC(=O)NC1(c2cccc(F)c2)CCN(CC[C@@]2(c3ccc(Cl)c(Cl)c3)CN(c3ccccc3)C(=O)CO2)CC1	9.61 µM (active)	–
Cc1oc(-c2ccccc2)nc1CCOc1ccc(C[C@H](Nc2ccccc2C(=O)c2ccccc2)C(=O)O)cc1	5.28 µM (active)	–
CC[C@H](c1ccc(O)cc1)[C@@H](CC)c1ccc(O)cc1	0.461 µM (active)	–
CCN(CC)CCNc1ccc(CNC=O)c2sc3ccc(OC)cc3c(=O)c12	12.8 µM (active)	–
CC1=C(/C=C/C(C)=C/C=C/C(C)=C/C(=O)O)C(C)(C)CCC1	6.66 µM (active)	–
CCCOc1sc(C(=O)N2CCC(c3cc(CN)ccc3F)CC2)c(C)c1Br	1.19 µM (active)	–

Each compound was assayed against human Norepinephrine Transporter (NET), SLC6A2 (gene 6530) (UniProt P23975) (assay: NVS_TR_hNET: NovaScreen (NVS) Transporter Assay for human Norepinephrine Transporter (NET) (AID 2283377);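 note: cell-free membrane protein extracted from CHO cells expressing human NET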;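 for AC50: displacement of radioligand from human NET seen as loss of scintillation signal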).
Method in brief: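 Scintillation counts of filter-retained radioligand served as the readout, taken 1 h post-dosing in a cell-free CHO-derived system. Test chemicals ran first at 25 uM in duplicate; confirmed hits were retested across concentrations.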

Chain of human Norepinephrine Transporter (NET), SLC6A2 (gene 6530) (P23975 whole entry, looked up): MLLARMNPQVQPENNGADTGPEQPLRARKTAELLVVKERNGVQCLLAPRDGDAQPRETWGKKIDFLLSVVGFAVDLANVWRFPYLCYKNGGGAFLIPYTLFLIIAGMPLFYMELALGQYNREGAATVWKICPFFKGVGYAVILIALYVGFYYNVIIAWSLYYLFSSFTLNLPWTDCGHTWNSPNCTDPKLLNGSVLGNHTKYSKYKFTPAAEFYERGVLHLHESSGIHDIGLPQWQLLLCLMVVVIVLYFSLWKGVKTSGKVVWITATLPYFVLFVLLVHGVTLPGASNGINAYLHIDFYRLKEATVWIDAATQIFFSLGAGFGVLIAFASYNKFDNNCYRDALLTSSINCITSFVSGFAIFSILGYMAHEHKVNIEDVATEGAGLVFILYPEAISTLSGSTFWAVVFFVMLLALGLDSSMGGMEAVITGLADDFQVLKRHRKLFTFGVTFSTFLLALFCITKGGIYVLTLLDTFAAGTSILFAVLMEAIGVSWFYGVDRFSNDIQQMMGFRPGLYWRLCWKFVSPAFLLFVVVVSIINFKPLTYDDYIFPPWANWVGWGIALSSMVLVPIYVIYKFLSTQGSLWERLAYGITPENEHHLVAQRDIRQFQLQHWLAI

SMILES	AC50	outcome
c1ccc2cc3c(ccc4ccccc43)cc2c1	14.7 µM (active)	–
CCCCCCCCCCCCCC[N+](C)(C)C	3.12 µM (active)	–
O=[N+]([O-])c1ccc(O)cc1	–	inactive
CCC(=C(c1ccc(O)cc1)c1ccc(OCCN(C)C)cc1)c1ccccc1	4.24 µM (active)	–
CC(=O)NC1(c2cccc(F)c2)CCN(CC[C@@]2(c3ccc(Cl)c(Cl)c3)CN(c3ccccc3)C(=O)CO2)CC1	10.1 µM (active)	–
Cc1oc(-c2ccccc2)nc1CCOc1ccc(C[C@H](Nc2ccccc2C(=O)c2ccccc2)C(=O)O)cc1	7.12 µM (active)	–
CCN(CC)CCNc1ccc(CNC=O)c2sc3ccc(OC)cc3c(=O)c12	5.84 µM (active)	–
CCCOc1sc(C(=O)N2CCC(c3cc(CN)ccc3F)CC2)c(C)c1Br	4.18 µM (active)	–
CC#C[C@]1(O)CC[C@H]2[C@@H]3CCC4=CC(=O)CCC4=C3[C@@H](c3ccc(N(C)C)cc3)C[C@@]21C	–	inactive

These compounds were tested against mouse Estrogen Receptor alpha (Era), Esr1 (gene 13982) (UniProt P19785) (assay: NVS_NR_mERa: NovaScreen (NVS) Nuclear Receptor Binding Assay for mouse Estrogen Receptor alpha (Era) (AID 2283378);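 note: hit means loss of bound radioligand signal relative to DMSO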).
Method in brief: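 Measurements come from scintillation counting after filtration, taken 18 hours after chemicals were added to a cell-free mouse Era preparation with radioligand. Screening was duplicate at 25 uM, with concurrent positive and negative controls and confirmatory concentration series for actives.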

Chain of mouse Estrogen Receptor alpha (Era), Esr1 (gene 13982) (P19785 whole entry, looked up): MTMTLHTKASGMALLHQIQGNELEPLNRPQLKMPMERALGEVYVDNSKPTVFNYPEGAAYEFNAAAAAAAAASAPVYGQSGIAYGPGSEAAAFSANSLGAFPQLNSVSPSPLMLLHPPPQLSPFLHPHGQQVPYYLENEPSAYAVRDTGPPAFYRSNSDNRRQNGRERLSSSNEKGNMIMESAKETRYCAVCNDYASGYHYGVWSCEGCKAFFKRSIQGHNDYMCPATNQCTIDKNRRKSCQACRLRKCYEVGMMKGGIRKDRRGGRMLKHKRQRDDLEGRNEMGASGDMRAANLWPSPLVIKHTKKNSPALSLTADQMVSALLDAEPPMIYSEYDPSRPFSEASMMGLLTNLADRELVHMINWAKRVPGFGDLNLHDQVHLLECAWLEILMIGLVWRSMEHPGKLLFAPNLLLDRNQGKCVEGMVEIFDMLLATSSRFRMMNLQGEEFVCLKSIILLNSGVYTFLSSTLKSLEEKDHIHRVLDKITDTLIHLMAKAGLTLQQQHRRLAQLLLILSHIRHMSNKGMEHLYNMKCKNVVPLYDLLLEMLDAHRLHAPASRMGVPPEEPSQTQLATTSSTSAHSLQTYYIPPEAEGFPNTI

SMILES	outcome	AC50
c1ccc2cc3c(ccc4ccccc43)cc2c1	inactive	–
CCCCCCCCCCCCCC[N+](C)(C)C	–	14.3 µM (active)
O=C1OC2(c3ccccc31)c1cc(Br)c(O)c(Br)c1Oc1c2cc(Br)c(O)c1Br	inactive	–
O=[N+]([O-])c1ccc(O)cc1	inactive	–
O=C(O)c1ccccc1C(c1ccc(O)cc1)c1ccc(O)cc1	inactive	7.92 µM (active) and 7.1 µM (active)
CCC(C)(C)C1CCC(O)CC1 (centres undefined)	inactive	6.46 µM (active)
CCCCCCCCCCCCN1CCCC1=O	inactive	–
CCc1nn(C2CCCCC2)c2cc(C3(C#N)CCC(C(=O)O)CC3)ccc12 (centres undefined)	inactive	–
COCC(C)O (centres undefined)	–	11.5 µM (active)
OCCC(F)(F)C(F)(F)C(F)(F)C(F)(F)C(F)(F)C(F)(F)C(F)(F)C(F)(F)F	inactive	–
CC(=O)NC1(c2cccc(F)c2)CCN(CC[C@@]2(c3ccc(Cl)c(Cl)c3)CN(c3ccccc3)C(=O)CO2)CC1	inactive	–
CC[C@H](c1ccc(O)cc1)[C@@H](CC)c1ccc(O)cc1	inactive	1.52 nM (active) and 2.29 nM (active) and 4.85 nM (active)
CCN(CC)CCNc1ccc(CNC=O)c2sc3ccc(OC)cc3c(=O)c12	–	1.37 µM (active)
O=c1c(-c2ccc(O)cc2)coc2cc(O)ccc12	–	421 nM (active) [middle of 4 runs]
OC1CCCCC1	inactive	–
CCCOc1sc(C(=O)N2CCC(c3cc(CN)ccc3F)CC2)c(C)c1Br	–	5.52 µM (active)
C[C@@H]1C[C@H]2[C@@H]3CCC4=CC(=O)C=C[C@]4(C)[C@@]3(F)[C@@H](O)C[C@]2(C)[C@@]1(O)C(=O)COP(=O)(O)O	inactive	–
CC#C[C@]1(O)CC[C@H]2[C@@H]3CCC4=CC(=O)CCC4=C3[C@@H](c3ccc(N(C)C)cc3)C[C@@]21C	inactive	0.289 µM (active)
